# The list is not random: actives were taken first. Their share in the collection is about 10%.
# HP1b binding inh – HTS for Inhibitors of HP1-beta Chromodomain Interactions with Methylated Histone Tails; AlphaScreen HP1-beta / biotin-H3K9me3 peptide binding; Potency, µM (series often up to 114 µM), for inactives: at the top dose activity change, negative = inhibition, most hits filed as inhibitors; actives 0.56% (n = 390,000); note: nearly all actives have a fitted effect of over 70% in size
#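 HP1-beta protein (50 nM final) preincubated 30 min at room temperature with biotinylated H3(1-18)K9me3 peptide (50 nM) in PBS pH 7.4, 0.01% Tween-20, then compound added for 30 min. AlphaScreen streptavidin donor/nickel chelate acceptor beads (10 ug/mL final), 30 min dark, luminescence read.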
# G9a block – qHTS Assay for Inhibitors of Histone Lysine Methyltransferase G9a. Histone-lysine N-methyltransferase EHMT2 (Homo sapiens), Q96KQ7. G9a H3K9 monomethylation, AlphaScreen, 2 h. Potency, µM (highest dose often 102 µM), for the others: at the highest dose activity, negative = inhibition, hits mostly inhibitors. actives 8.8% (n = 350,000); note: % is set by controls: 0 for no effect and ±100 for the full control effect; nearly all actives have a fitted effect of over 75% in size
#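 Readings reflect AlphaScreen signal from monomethyl-H3K9 antibody detection. HMT at 20 nM; substrate b-H3K9 500 nM; cofactor SAM 20 uM; 2 h RT reaction; compounds tested as titrations in qHTS with 15 min preincubation.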
# JMJD2A Tudor – qHTS Assay for Inhibitors of JMJD2A-Tudor Domain; Lysine-specific demethylase 4A (Homo sapiens), O75164; AlphaScreen JMJD2A-Tudor / H3K4me3 peptide binding; Potency, µM (doses to about 114 µM), for the others: at the highest dose activity change, negative = inhibition, most hits filed as inhibitors; actives 4.4% (n = 390,000); note: % is set by controls: 0 for no effect and ±100 for the full control effect; nearly all actives have a fitted effect of over 50% in size
# Target sequence (O75164 whole entry, looked up, the tested form may be a part): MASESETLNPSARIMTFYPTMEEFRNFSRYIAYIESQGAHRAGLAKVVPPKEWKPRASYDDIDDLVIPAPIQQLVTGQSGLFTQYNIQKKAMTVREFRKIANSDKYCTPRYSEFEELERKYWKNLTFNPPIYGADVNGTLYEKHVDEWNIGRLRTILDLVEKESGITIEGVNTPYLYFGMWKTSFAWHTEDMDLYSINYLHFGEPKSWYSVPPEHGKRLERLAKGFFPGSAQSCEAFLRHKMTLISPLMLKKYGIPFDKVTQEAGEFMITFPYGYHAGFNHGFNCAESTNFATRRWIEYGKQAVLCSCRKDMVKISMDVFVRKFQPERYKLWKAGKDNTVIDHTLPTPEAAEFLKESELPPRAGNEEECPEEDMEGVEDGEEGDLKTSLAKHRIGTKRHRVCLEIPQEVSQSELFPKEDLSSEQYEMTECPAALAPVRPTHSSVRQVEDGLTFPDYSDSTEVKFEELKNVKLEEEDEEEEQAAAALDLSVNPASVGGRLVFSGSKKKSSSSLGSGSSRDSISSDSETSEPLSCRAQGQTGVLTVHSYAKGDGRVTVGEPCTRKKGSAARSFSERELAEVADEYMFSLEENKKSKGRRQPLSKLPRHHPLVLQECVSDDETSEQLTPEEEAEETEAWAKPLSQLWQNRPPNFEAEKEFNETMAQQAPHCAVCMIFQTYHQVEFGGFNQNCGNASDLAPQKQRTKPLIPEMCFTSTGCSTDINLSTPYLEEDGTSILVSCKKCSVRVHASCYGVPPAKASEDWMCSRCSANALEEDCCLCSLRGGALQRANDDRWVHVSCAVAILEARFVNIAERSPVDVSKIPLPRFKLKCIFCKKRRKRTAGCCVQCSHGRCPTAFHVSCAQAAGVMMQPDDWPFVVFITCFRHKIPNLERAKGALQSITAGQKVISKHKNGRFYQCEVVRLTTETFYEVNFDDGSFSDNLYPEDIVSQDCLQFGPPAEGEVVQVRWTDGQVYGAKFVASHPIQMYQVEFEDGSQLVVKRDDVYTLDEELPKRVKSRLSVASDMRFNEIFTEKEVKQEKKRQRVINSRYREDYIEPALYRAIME
# BAZ2B block – qHTS Assay for Inhibitors of BAZ2B | Bromodomain adjacent to zinc finger domain protein 2B (Homo sapiens), Q9UIF8 | AlphaScreen BAZ2B-H3K14Ac peptide displacement | Potency, µM (highest dose often 114 µM), without a hit: at the top dose activity change, negative = inhibition, most hits filed as inhibitors | actives 4.4% (n = 360,000); note: % is set by controls: 0 for no effect and ±100 for the full control effect; nearly all actives have a fitted effect of over 60% in size
#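 Complex of BAZ2B and biotin-H3K14Ac (50 nM apiece) forms over 30 min at RT, then faces library compounds up to 110 uM for another 30 min; AlphaScreen beads added, 20 min dark incubation, luminescence read.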
# GLS inhibitor – qHTS for Inhibitors of Glutaminase (GLS) | actives 0.21% (n = 410,000) | AID 624170, 2012 | Glutaminase kidney isoform, mitochondrial (Homo sapiens), O94925 | Potency, µM (titrated, usually from 45.5 µM), for the others: at the highest dose activity change, negative = inhibition, hits mostly inhibitors | GLS enzymatic activity, qHTS titration; note: % is set by controls: 0 for no effect and ±100 for the full control effect
#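 hKGA in 45 mM KH2PO4 pH 8.2, 0.02% Tween-20 with pin-transferred compounds; 1 mM L-glutamine (stock) plus glutamate oxidase/HRP/Amplex Red coupling added. Fluorescence read initially and after 30 min at RT.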
# Numbers without * were called inactive; ? = inconclusive; · = no result given; [ ] = dose if it differs, or a comment. Calls come from the whole dose curve; as a rule, active = well fitted curve in the direction sought with a large enough effect; inconclusive = small, poorly fitted or top-dose-only effect, or another doubt; inactive = no such curve, though single readings can be large; an effect the other way counts as inactive or inconclusive. Potency is the fitted concentration of half-maximal effect.
SMILES,HP1b binding inh,G9a block,JMJD2A Tudor,BAZ2B block,GLS inhibitor
CC(=O)c1c(C)[nH]c(C(=O)Nc2ccc(S(=O)(=O)N(C)C)cc2)c1C,?,·,-24.7%,-17.4%,-0.9%
Oc1cc2c(cc1CN1CCc3ccccc3C1)OCO2,-2.6%,20µM*,?,-32.1%,-1.9%
CCN(CC)C(=O)c1ncn(Cc2ccccc2)c1C(=O)N(CC)CC,21.8%,9.0%[0.501 µM],-23.4%,4.3%,0.8%
Cc1ncoc1C(=O)N1CCc2c([nH]c3ccccc23)C1C1CCCCC1 (centres undefined),-1.8%,·,?,25.1µM*,-0.4%
CCC(=O)Nc1nc(C)c(-c2csc(Nc3cccc(C(=O)O)c3)n2)s1,-18.5%,44.7µM*,-21.2%,?,?
CCCOC(=O)C1=C(C)NC(=O)NC1c1cccc2ccccc12 (centres undefined),37.5%,56.4%,-10.3%,-15.2%,10.3%
COc1ccc(/C=N\Nc2ccccc2[N+](=O)[O-])c(C(=O)O)c1OC,1.0%,·,0.0%[11.4 µM],?,14.5%
COc1cc(/C=C2/C(=O)NN(c3cccc(Cl)c3)C2=O)cc(OC)c1O,?,14.1µM*,50.1µM*,28.2µM*,34.9%
CCN(CC)S(=O)(=O)c1cccc(-c2n[nH]c(=S)n2C(C)COC)c1 (centres undefined),11.0%,10µM*,3.55µM*,12.6%,82.2%
CN(CCCNC(=O)c1cccc(N2CCCC2=O)c1)c1ccccc1,14.3%,8.91µM*,-26.8%,-25.5%,-11.3%
Cc1n[nH]c(=S)n1-c1cccc(Cl)c1,21.7%,3.98µM*,7.94µM*,-3.7%,2.0%
O=C(O)c1ccc(N/N=C/c2ccc(-c3ccccc3)cc2)cc1,-12.6%,44.7µM*,-33.1%,·,10.0%
Cc1ccccc1OCC(=O)NC1=NCCS1,38.5%,28.2µM*,-7.7%,-29.4%,2.6%
CC1CCCCN1C(=O)CCC(=O)Nc1nnc(C(F)(F)F)s1 (centres undefined),55.4%,19.1%,10.9%,-0.8%,4.5%
O=C(CCc1ccccc1O)NC1CCCc2ccccc21 (centres undefined),17.8%,13.9%,-7.1%,-0.8%,-22.5%
CCCn1c2c(c(=N)c3c1CCC3)CCCC2,19.1%,12.6µM*,?,-1.1%,5.7%
CC(C)(C)C(=O)OCCn1c(=O)c2cc3c(=O)n(CCOC(=O)C(C)(C)C)c(=O)c3cc2c1=O,30.0%,1.6%,-21.4%[57.1 µM],-1.9%,-1.7%
CCOc1ccc(NC(C)c2cc(Cl)ccc2O)cc1 (centres undefined),?,39.8µM*,?,35.5µM*,13.4%
Cc1[nH]c2ccccc2c1C(=O)C(=O)NCCc1ccc(S(N)(=O)=O)cc1,25.9%,-7.7%[59 µM],-6.7%,3.8%,-0.1%
CCCOc1ccc(C2NC(=O)CCC2[N+](=O)[O-])cc1 (centres undefined),35.1%,·,0.0%,4.0%,-2.7%
CCCn1c(SCC(=O)c2cc(C)ccc2C)n[nH]c1=O,35.1%,7.08µM*,-27.1%,-20.9%,7.1%
COc1ccc(N2C(=O)CC(N3CCN(C(=O)c4ccco4)CC3)C2=O)cc1 (centres undefined),1.6%,56.2µM*,-10.3%,-11.3%,9.6%
CC(=O)Nc1ccc(-c2ccnc3c2CC(C(=O)NCc2ccc(N4CCN(C)CC4)cc2)O3)cc1 (centres undefined),·,·,·,·,21.7%
COc1ccccc1/C=C/C=N\N1CCN(Cc2ccccc2Cl)CC1,?,14.1µM*,20µM*,39.8µM*,2.4%
O=C(Nc1nnc(SCCN2CCOCC2)s1)C1CC(=O)N(c2ccccc2)C1 (centres undefined),36.2%,44.7µM*,-16.9%,-0.8%,2.7%
SMILES,HP1b binding inh,G9a block,JMJD2A Tudor,BAZ2B block,GLS inhibitor
CC(c1ccc(F)cc1)n1cc(C(=O)NCCN(C)C)nn1 (centres undefined),54.5%,44.7µM*,4.5%,-35.9%,0.2%
CCCCNC(=O)c1ccccc1Cl,33.6%,-0.4%,-1.5%,1.0%,4.0%
O=C(CCNC(=O)c1ccccc1Cl)Nc1cccc(S(=O)(=O)N2CCCC2)c1,24.7%,21.8%[59 µM],-5.8%,25.4%,2.8%
Cc1cccc(/C=N/n2c(COc3ccccc3)n[nH]c2=S)c1,4.4%,3.16µM*,?,?,7.1%
O=C1C(c2ccccc2)CN1Cc1ccccc1 (centres undefined),·,·,·,·,-4.2%
CCCS(=O)(=O)c1c(S(=O)(=O)CCC)c2cnccn2c1C(=O)c1ccc(OC)cc1,59.5%,50.1µM*,-12.4%,-16.6%,1.4%
O=c1nc(N2CCOCC2)nc(N/N=C/c2ccc3c(c2)OCO3)[nH]1,14.4%,·,?,-11.0%,-2.0%
CCc1nc(Nc2ccc(F)cc2)c2oc3ccccc3c2n1,42.7%,44.7µM*,0.7%,0.3%,0.2%
Cc1cc(C)c(NC(=O)Cn2c(=O)n(Cc3ccc(C(=O)NCc4ccco4)cc3)c(=O)c3sccc32)c(C)c1,63.0%,-9.0%[59 µM],-4.1%,50.1µM*,-26.1%
CCOc1ccccc1NC(=O)C1CCC(CNS(=O)(=O)c2ccc3c(c2)CCCC(=O)N3)CC1 (centres undefined),41.0%,-0.9%[59 µM],-0.6%,-2.1%,-5.4%
COc1ccc(CNc2nc3ccccc3n2C)c(OC)c1,22.2%,10.9%,-11.3%,-9.9%,-17.8%
N#Cc1c(SCC(N)=O)nsc1SCc1ccc(Cl)cc1,45.6%,19.2%[59 µM],-3.6%,8.9%,4.8%
CCOC(=O)/C(N=Nc1ccc(C(=O)O)cc1[N+](=O)[O-])=C(\C)O,42.2%,?,1.3%,·,-4.5%
CCN(C(=O)C=Cc1ccco1)c1ccccc1,-1.2%[57 µM],·,-17.2%,·,-14.0%
Cc1cccc(NC(=O)C(C)N2C(=O)c3ccccc3S2(=O)=O)n1 (centres undefined),2.7%,7.2%,1.4%,11.3%,14.6%
CC1CCC(NC(=O)c2cccc(S(=O)(=O)N3CCN(c4ccccc4)CC3)c2)CC1 (centres undefined),27.5%,?,-8.9%,-2.9%,-18.6%
O=C(NCCCO)c1ccc(CSc2nc3ccccc3[nH]2)cc1,33.3%,-3.2%,-10.5%,-2.8%,-9.1%
COc1ccc2cc(CN(C(=O)Nc3ccccc3)C3CCCC3)c(=O)[nH]c2c1,11.9%,-23.1%,-15.7%,-9.4%,-2.3%
COc1ccc(C(=O)NC(=S)N2CCOCC2)cc1[N+](=O)[O-],38.5%,35.5µM*,-4.1%,-16.0%,7.3%
O=C(CCN1C(=O)/C(=C/c2ccc(Cl)cc2)SC1=S)NCCCn1ccnc1,47.0%,?,-4.3%,39.8µM*,2.4%
O=C(Nc1ccc(-n2nncc2-c2ccco2)cc1)c1cccc(F)c1,-22.3%,44.7µM*,-35.3%,?,7.4%
Cc1ccc(CN(Cc2ccccc2)C(=S)NCC(=O)NCc2cccnc2)o1,1.4%,28.2µM*,?,-24.7%,1.4%

# Compound activity deposited in PubChem BioAssay by National Center for Advancing Translational Sciences (NCATS).
